Measured values published in PubChem BioAssay (NCI).
The panel holds about 79,000 compounds, 15% with a hit somewhere; the sample as a whole holds those more often. Rule as the data show it: active = growth inhibition above about 70%; inactive = the rest.

Legend:
[1] = NCI Yeast Anticancer Drug Screen. Data for the rad50 strain (AID 155);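 also: 0% = growth of vehicle-only cultures of the same strain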; settings: S. cerevisiae rad50 strain growth inhibition; at 50.0 µM; stronger effect = higher value
In short: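 Cells are treated with compound, grown, and their growth is then scored against vehicle-only cultures of the same repair-deficient yeast strain.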

[2] = NCI Yeast Anticancer Drug Screen. Data for the mec2-1 strain (AID 157); settings: S. cerevisiae mec2-1 strain, at 50.0 µM, stronger effect = higher value
In short: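 Using mec2-1 yeast: add compound, measure growth, express inhibition versus vehicle-treated cultures.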

[3] = NCI Yeast Anticancer Drug Screen. Data for the sgs1 mgt1 strain (AID 161);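 also: 0% = growth of cultures given vehicle only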; settings: S. cerevisiae sgs1 mgt1 strain, at 50.0 µM, stronger effect = higher value
In short: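 Percent growth inhibition was derived by comparing compound-exposed mutant yeast with vehicle-exposed cultures. The strain carries alterations in DNA damage repair.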

[4] = NCI Yeast Anticancer Drug Screen. Data for the cln2 rad14 strain (AID 165);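 also: 0% = growth equal to vehicle treated cultures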; settings: S. cerevisiae cln2 rad14 strain, at 50.0 µM, stronger effect = higher value
In short: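 Yeast strain cln2 rad14, bearing defects in cell cycle control and DNA repair, serves as the test system; values reflect growth inhibition compared with vehicle.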

[5] = NCI Yeast Anticancer Drug Screen. Data for the bub3 strain (AID 167); settings: S. cerevisiae bub3 mutant strain, at 50.0 µM, stronger effect = higher value
In short: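 Part of a panel of yeast mutants defective in DNA damage repair or cell cycle regulation. Each strain is grown with compound, and inhibition is calculated relative to solvent-treated cultures.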

[6] = NCI Yeast Anticancer Drug Screen. Data for the mlh1 rad18 strain (AID 175); settings: S. cerevisiae mlh1 rad18 strain growth inhibition; at 50.0 µM; stronger effect = higher value
In short: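 Steps: expose repair-defective yeast to compound; measure growth; express inhibition against vehicle-treated controls.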

Measured: growth inhibition

CCOC(=O)c1oc2ccc(OC)c3c2c1CCC3
inactive: [1] 2.8% | [2] -1% | [3] 6.3% | [4] 15.4% | [5] 11.6% | [6] 19.6%

COc1cc(C2(C)OC(=O)c3ccccc32)c(OC)c2ccccc12 (stereo not given)
inactive: [1] 27.9% | [2] 2.3% | [3] 30.4% | [4] 31.3% | [5] 30.9% | [6] 14.2%

CC1(c2ccccc2)OCCS1 (stereo not given)
inactive: [1] 40.7% | [2] 21.1% | [3] 19.8% | [4] 14.6% | [5] 1.1% | [6] 28.8%

Cn1ccccc1=O
inactive: [1] 36.8% | [2] -26.7% | [3] -8.55% | [4] -56.5% | [5] 3.4% | [6] 27.2%

CC(=O)Nc1ccc(S(=O)(=O)N/N=c2/sc3ccccc3n2C)cc1N
inactive: [1] -4.6% | [2] -2.7% | [3] -3.8% | [4] 15.2% | [5] -8.75% | [6] 3.2%

CC1C/C(=C\c2ccccc2)C(=O)/C1=C/c1ccccc1 (stereo not given)
inactive: [1] -3.6% | [2] 17.4% | [3] 7.3% | [4] -6.4% | [5] -2.75% | [6] -15.9%

Nc1ccc(C(=O)NO)c(O)c1
inactive: [1] 6.2% | [2] 18.9% | [3] -7.55% | [4] -41.8% | [5] 18.7% | [6] -6%

CCOC(=O)c1cccc(OCC)c1
inactive: [1] 6.95% | [2] 18.1% | [3] -7.65% | [4] -43% | [5] 3.5% | [6] 6.7%

COC(=O)c1ccncc1
inactive: [1] -2.6% | [2] 2.95% | [3] -2.8% | [4] -35.8% | [5] 10.4% | [6] -0.45%

N#CCc1ccc(C(C#N)C(=O)CCC(=O)C(C#N)c2ccc(CC#N)cc2)cc1 (stereo not given)
inactive: [1] 11.7% | [2] 11.3% | [3] -13.1% | [4] 34.1% | [5] -0.3% | [6] 22.1%

Cc1cccc(C(=O)NNC(=O)c2ccc3ccccc3c2)c1
inactive: [1] -60.3% | [2] -49.7% | [3] -23.9% | [4] -3.6% | [5] -28.9% | [6] -33.2%

O=S1(=O)NC(=NC2CCCC2)c2ccccc21
inactive: [1] 0.7% | [2] -12.4% | [3] -3.55% | [4] -35.8% | [5] -7.75% | [6] 1.15%

Brc1ccc(C=C2c3ccccc3-c3ccccc32)cc1
inactive: [1] -11.1% | [2] -8% | [3] -16.4% | [4] 6.85% | [5] 7.65% | [6] 1.95%

O=C1Cc2c(-c3ccccc3)cc(-c3ccccc3)nc2-c2ccccc2N1
inactive: [1] -4.2% | [2] 39.2% | [3] 39% | [4] 25.7% | [5] 29.2% | [6] 41.2%

CCCC(=O)Oc1c(Cl)cc(Cl)cc1-c1ccccc1
inactive: [1] 12.8% | [2] 12.9% | [3] 37.9% | [4] 8.1% | [5] 28.6% | [6] 1.45%

COc1cccc(C(=O)O)c1[N+](=O)[O-]
inactive: [1] -19.1% | [2] -26.6% | [3] -24% | [4] -46.1% | [5] -6.05% | [6] -1%

Cc1ccc(N2C(=O)CSC2=S)cc1C
inactive: [1] -1.7% | [2] -15.7% | [3] -30% | [4] -38% | [5] -29% | [6] -9.5%

NC(=O)NC(=O)N/N=C/c1ccccc1
inactive: [1] 23.2% | [2] 2.4% | [3] 2.8% | [4] 4.15% | [5] 7.6% | [6] 14.9%

CCOC(=O)N1CC(C)N(C(=O)OCC)CC1C (stereo not given)
inactive: [1] -3.9% | [2] -7.1% | [3] 6.7% | [4] -15.8% | [5] 33.8% | [6] 8.5%

Cc1cc(C(c2ccc(Nc3ccccc3)cc2)c2ccc(Nc3ccccc3)cc2)ccc1Nc1ccccc1
inactive: [1] 2.35% | [2] -4.65% | [3] 7.5% | [4] -7.05% | [5] 5.5% | [6] -19.1%
